# Results taken from PubChem BioAssay AID1851 (National Center for Advancing Translational Sciences (NCATS), 2009).
# Several values for one entry are separate records, joined by “and”; a condition that tells them apart may be missing. Equal values may be shown once. The campaign covered roughly 16,000 compounds. About 4,000 (25%) were called active. Inconclusive results (about 26%) are left out. A selection follows. Values without a mark were called inactive. Calls come from the whole dose curve; as a rule, active = well fitted curve in the direction sought with a large enough effect; inconclusive = small, poorly fitted or top-dose-only effect, or effect the other way; inactive = no such curve, though single readings can be large or run the other way.
# Target: Cytochrome P450 2C9 (Homo sapiens) (UniProt P11712)
# Sequence (P11712 whole entry, looked up): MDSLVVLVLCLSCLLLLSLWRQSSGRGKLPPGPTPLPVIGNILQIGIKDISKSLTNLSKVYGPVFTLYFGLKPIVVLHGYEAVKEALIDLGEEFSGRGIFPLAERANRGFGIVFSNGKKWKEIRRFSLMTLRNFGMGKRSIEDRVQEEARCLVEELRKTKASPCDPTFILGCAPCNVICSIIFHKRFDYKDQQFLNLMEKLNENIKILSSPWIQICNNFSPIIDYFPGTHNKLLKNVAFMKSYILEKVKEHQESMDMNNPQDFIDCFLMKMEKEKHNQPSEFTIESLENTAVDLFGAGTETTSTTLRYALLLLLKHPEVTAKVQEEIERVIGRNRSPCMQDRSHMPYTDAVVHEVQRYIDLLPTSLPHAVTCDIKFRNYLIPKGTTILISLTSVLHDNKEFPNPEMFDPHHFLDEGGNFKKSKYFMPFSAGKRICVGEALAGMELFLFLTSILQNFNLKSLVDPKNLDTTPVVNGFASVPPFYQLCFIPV
# Assay: Cytochrome panel assay with activity outcomes
# Conditions: recombinant CYP, pro-luciferin dealkylation, luminescence, p450-cyp2c9; series mostly up to 57.1 µM; activity, negative = inhibition: at the top concentration
# % is set by controls: 0 for no effect and ±100 for the full control effect.
Structure (SMILES),"activity, negative = inhibition",AC50
COc1cc(CC(=O)O)c(C(C)=O)cc1OC,3.54%,–
Cc1ccc(-c2nnn(CC(=O)N(c3ccccc3)C(C(=O)NCC3CCCO3)c3ccc(Cl)cc3)n2)cc1 (stereo unspecified),–,0.708 µM (active)
CCN1CCN(C(=O)N[C@H](C(=O)N[C@@H]2C(=O)N3[C@@H]2SC(C)(C)[C@@H]3C(=O)O)c2ccccc2)C(=O)C1=O,25.1% [at 25.6 µM],–
CCNc1ncc2nc(-c3cn(C)c4ccccc34)c(=O)n(Cc3cccs3)c2n1,–,20 µM (active)
O=C(NCCC1=CCCCC1)C1CCCN(c2nc3ccccc3o2)C1 (stereo unspecified),–,3.55 µM (active)
CN1CCCC[C@@H]1CCN1CCCCC1,-2.28% [at 11.4 µM],–
CCC(=O)Nc1ccc(/C(C)=N\NS(=O)(=O)c2ccc(C)cc2)cc1,–,2.24 µM (active)
NC(N)=N/N=C\c1ccc(C2CCNCC2)cc1,2.7% [at 11.4 µM],–
Oc1ccc2ccccc2c1C=NCc1c(O)ccc2ccccc12,-2.74% [at 11.4 µM],–
C=CC[C@@H]1C=C[C@H](ON=C(C)C)[C@H](CO)O1,12% [at 11.4 µM],–
CC(C)OCCCN1CN(S(=O)(=O)c2cccc(Cl)c2)c2nc3ccccc3nc21,–,2.82 µM (active)
CC(C)C12CN3CC(C(C)C)(CN(C1)C3c1ccco1)C2=O (stereo unspecified),-18.4%,–
CCCCc1c(O)nc(SCCN(C)C)n(-c2ccccc2)c1=O,-4.69%,–
CC(C)(C)NC(=O)CSC(=Nc1ccc(F)cc1)NC#N,–,12.6 µM (active)
CCSc1nnc(NC(=O)COc2ccc3ccccc3c2)s1,–,0.224 µM (active)
Cc1ccc(S(=O)(=O)N=Nc2c(O)[nH]c3cc(O)c(C(=O)O)cc23)cc1,3.49% [at 11.4 µM],–
O=S(=O)(c1ccc(Cl)s1)N1CCc2ccccc2C1,–,28.2 µM (active)
Clc1ccc2c(N3CCC(CCC4CCN(c5ncnc6cc(Cl)ccc56)CC4)CC3)ncnc2c1,-21% [at 11.4 µM],–
C=CCc1cccc(C2Nc3ccccc3C(=O)N2O)c1O (stereo unspecified),–,5.01 µM (active)

Structure (SMILES),"activity, negative = inhibition",AC50
C[C@H](O/N=C1/[C@H]2O[C@@H]2[C@@H](O)[C@H]2[C@H]1CCn1c(=O)n(-c3ccccc3)c(=O)n12)c1cn([C@H](CO)Cc2ccccc2)nn1,-5.06% [at 11.4 µM] and -0.376% [at 11.4 µM],–
O=C(Nc1nnc(CCS(=O)(=O)c2ccc(Br)cc2)s1)c1ccc([N+](=O)[O-])cc1,–,inactive
N#CCCn1c(=O)c(CCc2ccccc2)nc2cnc(Oc3ccccc3)nc21,–,7.94 µM (active)
Cc1ccc(N2C(=O)CC(c3ccsc3)C3=C2CC(C)(C)CC3=O)cc1 (stereo unspecified),–,3.98 µM (active)
COCC(=O)Oc1c(S(=O)(=O)c2ccc(C)cc2)c(C)nn1-c1ccccc1,–,1.78 µM (active)
c1c[nH]c(CN2CCN(Cc3ncc[nH]3)CC2)n1,-13% [at 11.4 µM],–
CC(C)(CO[C@H]1C[C@H]2CC[C@@]1(C)C2(C)C)[N+](=O)[O-],-3.36% [at 11.4 µM],–
Cc1cc(Cl)ccc1OC(C)C(=O)Nc1ccc(S(=O)(=O)Nc2cnc3ccccc3n2)cc1 (stereo unspecified),–,0.631 µM (active)
CS(=O)(=O)Nc1cccc(-c2nc(NCCN3CCOCC3)c3ccccc3n2)c1,3.9% [at 2.29 µM],–
C=CCCC(=O)Nc1nc(C)c(-c2csc(Nc3ccc(Cl)cc3)n2)s1,–,10 µM (active)
CCOC(=O)C(C)(C)[C@H](O)C(C)C,-6.81% [at 11.4 µM],–
CCCCCCCCN1C(=O)N(C)C(N(O)C(=O)NC)C1(C)C (stereo unspecified),5.52%,–
CCNc1ncc2nc(-c3ccc(Cl)cc3)c(=O)n(Cc3ccc(F)cc3)c2n1,16.8%,–
Cc1ccc(C(=O)O/N=C\c2ccc(N3CCCCC3)c([N+](=O)[O-])c2)cc1,–,2.24 µM (active)
Cc1noc(C)c1-c1nccc(NCc2cccnc2)n1,3.9% [at 2.29 µM],–
Cc1ccccc1-c1ccc2ncnc(N3CCN(C)CC3)c2c1,20.6% [at 2.29 µM],–
CCCc1nnc(NC(=O)Cn2cnc3ccccc3c2=O)s1,–,17.8 µM (active)
COCC(=O)N1CCC2(CCCN(Cc3ccccc3)C2)CC1,-0.418%,–
CN1CCN(CCc2ccc(Cl)c(Cl)c2)CC1,-18.2%,–

Structure (SMILES),"activity, negative = inhibition",AC50
CCNS(=O)(=O)c1ccc(NC(=O)c2cc(C(F)(F)F)nn2C)cc1,3.85%,–
C=CCOc1c2ccc(C(=O)NC3CCCc4ccccc43)cc2nn1C (stereo unspecified),-24.9%,–
O=C(CN1CCN(c2ccc(Cl)cc2)CC1)Nc1cccc(F)c1,–,2.82 µM (active)
COc1ccc(Oc2ncc3nc(-c4ccc(Cl)cc4)c(=O)n(C)c3n2)cc1,-9.75%,–
COc1ccc(NC(=O)NCc2cccn2C)c(OC)c1,2.26%,–
COc1ccc(-c2nc(CSCC(=O)NCC3CCCO3)c(C)o2)cc1OC (stereo unspecified),-29.9%,–
CC(C)(C)N(NC(=O)Nc1ccccc1)C(=O)c1ccccc1Cl,–,14.1 µM (active)
Cc1ccc(S(=O)(=O)n2ccc(-c3cccc(OCc4c(F)cccc4Cl)c3)n2)cc1,–,1.58 µM (active)
CC(C)NC(=O)/C(=N\O)c1ccccc1,-13.6%,–
N#Cc1sc2nc(-c3cccs3)cc(-c3ccc(Cl)cc3)c2c1N,–,4.47 µM (active)
c1ccc2c(c1)c1ccccc1n2Cn1c2ccccc2c2ccccc21,-11.7% [at 11.4 µM],–
O=C(CC(c1ccccc1)c1ccccc1)Nc1ccc2c(c1)OCCO2,–,4.47 µM (active)
O=c1c2ccccc2nc(SCc2ccccc2Cl)n1Cc1ccccc1,–,1.26 µM (active)
CC(=O)NCCNc1nc(-c2ccc(C(=O)N(C)C)cc2)nc2ccccc12,6.97% [at 2.29 µM],–
CCOC(=O)N1CCN(c2nc(-c3ccco3)cc(C(F)(F)F)n2)CC1,–,1.12 µM (active)
N#Cc1ccccc1-c1ccc2ncnc(NC3CC3)c2c1,-9.89% [at 2.29 µM],–
Cc1cnc(CNc2nc(-c3ccccc3Cl)nc3ccccc23)cn1,7.89% [at 2.29 µM],–
CCC/C=C(\CCC)C(NS(C)(=O)=O)c1ccccc1 (stereo unspecified),-21.6%,–
